One may read the AC50 as the midpoint of the concentration-response curve, whichever way the signal moves.

Each structure is given as a SMILES string. The whole screen tested about 16,000 compounds, of which about 5,700 (36%) were called active. Not shown: some 24% with an inconclusive outcome. Some of the results follow. A number with no mark means an inactive call. Calls come from the whole dose curve; as a rule, active = well fitted curve in the direction sought with a large enough effect; inconclusive = small, poorly fitted or top-dose-only effect, or effect the other way; inactive = no such curve, though single readings can be large or run the other way.
% is set by controls: 0 for no effect and ±100 for the full control effect.

For this test, the target named is Cytochrome P450 1A2 (Homo sapiens) (UniProt P05177). Put plainly: Cytochrome panel assay with activity outcomes. Conditions: recombinant CYP, pro-luciferin dealkylation, luminescence, p450-cyp1a2; series mostly up to 57.1 µM.
Cytochrome P450 1A2 (Homo sapiens), sequence (P05177 whole entry, looked up): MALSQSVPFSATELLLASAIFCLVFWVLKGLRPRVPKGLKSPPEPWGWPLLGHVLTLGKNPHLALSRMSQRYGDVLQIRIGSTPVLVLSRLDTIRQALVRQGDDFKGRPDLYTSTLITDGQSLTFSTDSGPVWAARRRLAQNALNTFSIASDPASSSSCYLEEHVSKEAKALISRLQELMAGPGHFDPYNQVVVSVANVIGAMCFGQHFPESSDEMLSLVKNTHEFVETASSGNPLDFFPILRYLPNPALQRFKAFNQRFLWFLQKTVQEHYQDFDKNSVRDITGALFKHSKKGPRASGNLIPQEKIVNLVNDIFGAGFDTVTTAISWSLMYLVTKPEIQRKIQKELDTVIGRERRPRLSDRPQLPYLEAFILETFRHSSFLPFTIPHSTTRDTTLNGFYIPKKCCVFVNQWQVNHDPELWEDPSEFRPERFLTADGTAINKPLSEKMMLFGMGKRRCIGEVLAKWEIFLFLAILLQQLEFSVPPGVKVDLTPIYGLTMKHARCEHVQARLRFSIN
Turning to `COc1cc(N)c(Cl)cc1C(=O)OCCCN1CCCCC1`, the AC50 entry is “inactive”.

As for `Cc1noc(C)c1-c1cc(N2CCN(C)CC2)ncn1`, the AC50 was 10000 nM (active).

Consider `Cc1ccc(S(=O)(=O)N2CCC(C(=O)NCc3cccnc3)CC2)cc1`, for which the AC50 result was “inactive”.

For the molecule `COc1ccc(C(=O)N2CCC3(CC2)CN(C(=O)NC(C)C)C3)cc1`, the AC50 entry is “inactive”.

For the molecule `COc1ccc(-n2c(SC)nc(O)c(Cc3ccccc3)c2=O)cc1`, the AC50 result is “inactive”.

With `CS(=O)(=O)c1ccccc1COC(=O)Nc1ccc(Cl)cc1`, the AC50 was 17800 nM (active).

In the case of `c1cncc(CNc2nc(-c3ccc4c(c3)OCO4)nc3ccccc23)c1`, the AC50 is 100 nM (active).

Consider `CCCC[C@H]1C[C@@H]1[C@@H]1N(P(=O)(c2ccccc2)c2ccccc2)[C@](CO)(c2ccccc2)CC12CC2`, for which the AC50 result was “inactive”.

As for `CS(=O)(=O)N1CCC2(CC1)CN(Cc1cc(C(F)(F)F)cc(C(F)(F)F)c1)C2`, the AC50 entry is “inactive”.

As to `CC(=O)O[C@]1(C(C)=O)CC[C@@H]2[C@@H]3C=C(Cl)C4=CC(=O)[C@H]5C[C@@H]5[C@]4(C)[C@H]3CC[C@]21C`, the AC50 result was “inactive”.

Turning to `COc1ccc(O)c(/C=N/NC(=O)CSc2nnc(C)n2-c2ccccc2)c1`, the AC50 entry is “inactive”.

In the case of `C[C@H](Oc1ccccc1)C(=O)N[C@@H]1C(=O)N2[C@@H]1SC(C)(C)[C@@H]2C(=O)O`, the AC50 result was “inactive”.

With `O=C(Nc1ccccc1)C(Cc1ccccc1)NC(=O)C12CC3CC(CC(C3)C1)C2` (stereo unspecified), the AC50 result is “inactive”.

In the case of `CO[C@@H]1COC(=O)C/C=C\[C@@H](C)[C@@H]2C=C[C@H](O)[C@@H](COC(=O)CCC[C@H]1C)O2`, the activity, negative = inhibition was 1.73% [at 11.4 µM].

As to `CC(=O)c1cccc(NC(=O)c2csc(-n3nc(C)cc3C(F)(F)F)n2)c1`, the AC50 is 3160 nM (active).

Consider `CCN(CC)c1ccc(NC(=O)CSc2nnc3nc(C)cc(C)n23)cc1`, for which the AC50 entry is “inactive”.

As for `CCn1c(=O)[nH]c2ccccc2c1=O`, the AC50 was 1780 nM (active).

As to `CCN1C(=O)N[C@@H](c2ccccc2)C1=O`, the AC50 entry is “inactive”.

`COc1ccccc1NC(=S)NNC(=O)c1c(Cl)c(C)nn1C`: the AC50 result was “inactive”.

Consider `Cc1cc(C)cc(N(CC(=O)NCCSc2ccccn2)S(=O)(=O)c2ccccc2)c1`, for which the AC50 result is “inactive”.

On to `COc1cc([C@H]2c3cc4c(cc3[C@@H](O)[C@@H]3COC(=O)[C@H]23)OCO4)cc(OC)c1OC`, for which the activity, negative = inhibition is -19.8% [at 25.6 µM].

For the molecule `COc1ccc(-c2ccc(=O)n(CC(=O)Nc3nnc(C(C)C)s3)n2)cc1OC`, the AC50 result is “inactive”.

Consider `CCNc1ncc2nc(CCc3ccccc3)c(=O)n(C3CC3)c2n1`, for which the concentration at half-maximal activity (AC50) was 3160 nM (active).

Regarding `COc1cccc(CC(C(=O)Nc2cc(C)ccc2C)c2nn[nH]n2)c1OC` (stereo unspecified), the AC50 is 3160 nM (active).

For `COC(=O)CSc1ccc(C#N)c(SCC(=O)OC)c1`, the AC50 was 25100 nM (active).

For the molecule `Cc1cccc(NC(=S)N2CCC(N(C)CC3CCCO3)CC2)c1C` (stereo unspecified), the AC50 result is “inactive”.

With `CCCc1ccc(-c2cc(C(=O)NN3CCOCC3)c3ccccc3n2)cc1`, the AC50 result is “inactive”.

For `C=CCOc1ccc(CNC(C)(C)CO)cc1OC`, the AC50 entry was “inactive”.

Take `CC(C)CN(C)c1nc(N)c(C(=O)N=C(N)N)nc1Cl`: the AC50 is 794 nM (active).

`Cc1n[nH]c(C)c1N=Nc1cc(Cl)ccc1Cl`: the AC50 was 178 nM (active).

Regarding `COc1ccc(S(=O)(=O)NCc2ccc(C(=O)N3CCN(c4ccccn4)CC3)cc2)cc1`, the AC50 result was “inactive”.

For the molecule `Cc1cnc(CNc2cc(-c3ccc(C(=O)N(C)C)cc3)ncn2)cn1`, the AC50 result is “inactive”.

Turning to `CCOC(=O)c1cnc(-c2ccccc2)nc1Oc1cccc(Cl)c1`, the AC50 was 2510 nM (active).

Regarding `CS(=O)(=O)Nc1cccc(-c2ccc3ncnc(NCCN4CCOCC4)c3c2)c1`, the AC50 was 25100 nM (active).

In the case of `CC(NC(=O)OCc1ccccc1)C(=O)NCC1CCCO1` (stereo unspecified), the AC50 was 12600 nM (active).

Regarding `c1ccc2cc(-c3cc(-c4cc(-c5ccc6ccccc6c5)on4)no3)ccc2c1`, the AC50 was 1580 nM (active).

For `COCCNc1ncnc2ccc(-c3ccccc3OC)cc12`, the concentration at half-maximal activity (AC50) is 2000 nM (active).

In the case of `COc1ccc(-c2cc(C3CCN(c4ccc(C(C)=O)cc4[N+](=O)[O-])CC3)[nH]n2)cc1`, the AC50 is 7080 nM (active).

Regarding `CN1CCC2(CC1)CCN(C(=O)c1cc(C(F)(F)F)cc(C(F)(F)F)c1)CC2`, the AC50 entry was “inactive”.

Consider `COc1ccc(S(=O)(=O)NCCC(=O)NCc2ccc(F)cc2)cc1`, for which the AC50 result is “inactive”.

As for `COc1cccc(Nc2ncc3ncc(=O)n(C)c3n2)c1`, the AC50 is 1580 nM (active).

Consider `COC(=O)C/C=C\[C@@H](C)[C@@H](/C=N\O[C@@H](C)c1cc(-c2c(C)cc(C)cc2C)no1)NS(=O)(=O)c1ccc(C)cc1`, for which the activity, negative = inhibition is 4.06% [at 11.4 µM].

For the molecule `Cc1cc(C)c(C#N)c(Oc2ccccc2)n1`, the AC50 was 3160 nM (active).

For `N#Cc1cccc(-c2cc(NCc3cccnc3)ncn2)c1`, the AC50 is 39.8 nM (active).

With `NC(=O)C1CCN(C(=O)CN2C(=O)c3ccccc3S2(=O)=O)CC1`, the AC50 entry is “inactive”.

As to `c1cnc(Nc2nc(-c3ccc4ccccc4c3)cs2)nc1`, the AC50 was 224 nM (active).

Consider `O=C(c1cccc(F)c1)N1CCC2(CCN(Cc3ccccc3)CC2)CC1`, for which the AC50 entry is “inactive”.

As for `CCc1nc(SCC(=O)N2CCCc3ccccc32)c2oc3ccccc3c2n1`, the half-maximal activity concentration (AC50) was 1260 nM (active).

As to `CCc1cc2c(=O)c(-c3nc4ccccc4[nH]3)coc2cc1OC(=O)N1CCOCC1`, the AC50 entry is “inactive”.

`Cc1ccc(S(=O)(=O)N(Cc2ccccc2)c2ccccc2C(=O)NCc2ccco2)cc1`: the AC50 entry is “inactive”.

Take `COc1ccc(C2/C(=C(/O)c3ccc(Cl)cc3)C(=O)C(=O)N2CCN2CCOCC2)c(OC)c1` (stereo unspecified): the AC50 result was “inactive”.

`O=c1cnc2cnc(Nc3ccccc3)nc2n1CCc1ccccc1`: the AC50 is 3160 nM (active).

In the case of `Cc1ccc(S(=O)(=O)O[C@@H]2[C@H]([C@@H]3COC(C)(C)O3)O[C@H]3OC(C)(C)O[C@@H]32)cc1`, the activity, negative = inhibition is -15.9% [at 11.4 µM].

In the case of `COC(=O)N1CCC2(CC1)CCN(c1ccncc1)CC2`, the AC50 result was “inactive”.

On to `O=C1[C@H]2[C@H]3[C@H](O)[C@H](O)C/C(=N/OC[C@@H](O)COCc4ccco4)[C@@H]3CC[C@@H]2C(=O)N1Cc1ccccc1`, for which the activity, negative = inhibition is 11.1% [at 11.4 µM].

Turning to `CN(C)CCC=C1c2ccccc2C=Cc2ccccc21`, the AC50 result is “inactive”.

In the case of `Cn1cccc1C(=O)N1CCC2(CC1)CN(c1ccccn1)C2`, the AC50 result was “inactive”.

In the case of `Cc1cc(C)nc(NC(=O)c2cccc([N+](=O)[O-])c2C)n1`, the AC50 result was “inactive”.

As to `O=C(Nc1cccnc1)c1ccc2snnc2c1`, the AC50 is 63.1 nM (active).

As to `COc1cc(/C=C/C(=O)O)cc(S(=O)(=O)NCCCO)c1OC`, the AC50 entry is “inactive”.

Take `COc1ccc(O[C@H]2C=C[C@@H](c3ccccc3)O[C@H]2CO/N=C\C[C@@H]2C=C[C@H](OC(C)=O)[C@H](COC(C)=O)O2)cc1`: the activity, negative = inhibition is 1.58% [at 11.4 µM].

Turning to `O=C1COc2ccccc2CN1`, the AC50 entry was “inactive”.

As to `Cc1ccc(OCCNC(=O)c2cncc(Br)c2)cc1C`, the AC50 was 14100 nM (active).

For `O=C(Nc1cccc2cccnc12)[C@@H]1[C@@H](C(=O)O)[C@H]2CC[C@@H]1O2`, the activity, negative = inhibition was -11% [at 11.4 µM].

Turning to `NC(=O)c1ccccc1-c1nc(-n2ccnc2)c2ccccc2n1`, the AC50 is 2510 nM (active).

With `CCN(C(=O)COc1cc(=O)n(C)c2ccccc12)c1cccc(Cl)c1`, the AC50 was 15800 nM (active).

`N#C/C(=C/N1CCOCC1)c1ccccc1`: the AC50 was 891 nM (active).

For `CCN(C(=O)CSc1nc2cc(C(=O)OC)ccc2c(=O)n1Cc1ccco1)c1cccc(C)c1`, the AC50 is 2510 nM (active).

For the molecule `CCOc1ccc(C(=O)CN2CCN(S(=O)(=O)c3ccc(F)cc3)CC2)cc1`, the AC50 is 20000 nM (active).

On to `O=C1NCC2(CCN(CCc3ccccc3)CC2)O1`, for which the AC50 entry was “inactive”.

On to `COC(=O)c1nn(-c2cccc(C(F)(F)F)c2)c(=O)cc1Sc1ccccn1`, for which the AC50 is 2240 nM (active).

For `CCC#CCOCC(=O)Nc1ccccc1`, the AC50 was 25100 nM (active).

In the case of `O=C(NCCN1CCN(Cc2ccccc2)CC1)C1c2ccccc2C(=O)N2CCc3ccccc3C12` (stereo unspecified), the AC50 result was “inactive”.

Regarding `CCC(=O)Nc1cccc(NC(=O)c2cccc([N+](=O)[O-])c2)c1`, the AC50 was 7080 nM (active).

As for `COc1ccccc1N(CC(=O)NCC1CCCO1)C(=O)CNS(=O)(=O)c1ccc(C)cc1` (stereo unspecified), the AC50 entry is “inactive”.

For the molecule `N#Cc1cccc(-c2cc(NCc3ccccc3)ncn2)c1`, the AC50 was 1000 nM (active).

Turning to `O=C1C[C@H]2C(=O)[C@@H]1[C@@H](C(=O)O)[C@H]2C(=O)O`, the activity, negative = inhibition is -11% [at 11.4 µM].

Regarding `CCc1nn(C)c(-c2n[nH]c(=S)n2N)c1Cl`, the AC50 result is “inactive”.

In the case of `COCCNc1ncncc1-c1c(C)noc1C`, the AC50 result was “inactive”.

As to `O=[N+]([O-])c1cccc(/C=N\Nc2ccc3ccccc3n2)c1O`, the AC50 is 794 nM (active).

Consider `CC(=O)N1CCN(c2ccc(NC(=O)c3ccc(C)cc3)cc2)CC1`, for which the AC50 result is “inactive”.

As for `CN1[C@@H]2CC[C@H]1CC(OC(=O)c1c[nH]c3ccccc13)C2` (stereo partly specified), the AC50 entry was “inactive”.

Regarding `Oc1ccc(OCc2ccccc2)cc1`, the AC50 is 1580 nM (active).

Take `Cc1cnc(CNc2nc(-c3ccc4c(c3)OCO4)nc3ccccc23)cn1`: the AC50 is 2000 nM (active).

Regarding `Cc1ccc(C(=O)CNc2nc3c(c(=O)[nH]c(=O)n3C)n2Cc2ccccc2)cc1`, the AC50 entry is “inactive”.

`Cc1sc(N/N=C/c2cccnc2)nc1-c1ccccc1`: the AC50 is 63.1 nM (active).

With `COc1ccc(N(CC(=O)NN=C2CCCC2)S(=O)(=O)c2ccccc2)cc1`, the AC50 result is “inactive”.

Consider `CCNc1ncc2nc(CCc3ccccc3)c(=O)n(-c3ccccc3)c2n1`, for which the AC50 is 1260 nM (active).

For the molecule `N#Cc1cc(-c2ccc(Cl)cc2)cnc1Sc1ccccc1`, the AC50 is 398 nM (active).

Regarding `Clc1ccc(CSc2nnc(-c3cccnc3)o2)cc1`, the AC50 is 3550 nM (active).

Regarding `CCOc1cc(/C=N/NC(=O)c2cc(C)[nH]n2)ccc1OC(=O)c1ccc([N+](=O)[O-])cc1`, the AC50 entry was “inactive”.

`COC(=O)c1[nH]c2cccc(OC)c2c1NC(=O)CN(C)CC1OCCO1`: the AC50 was 14100 nM (active).

With `C/C(CC/C(C)=N/O)=N/O`, the activity, negative = inhibition was -12.6% [at 2.29 µM].

On to `COc1ccc(NC(=O)COC(=O)Cn2c(C)nc3ccccc32)cc1OC`, for which the AC50 result is “inactive”.

Take `O=C(CN1CCN(CC(=O)Nc2ccccc2Cl)CC1)Nc1ccc2c(c1)OCCO2`: the AC50 entry is “inactive”.

With `CN(C)C=Nc1ccc2nn(-c3ccccc3)nc2c1`, the AC50 was 708 nM (active).

The values above are taken from PubChem BioAssay AID1851 (National Center for Advancing Translational Sciences (NCATS), 2009).
